The source of these data is PubChem BioAssay (NCI).

The structures appear in SMILES notation. Compounds without any hit were thinned out: in the full panel of roughly 83,000, 20% have a hit.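 Single-dose data. Exposure time 48 hours. Values below 10 considered active.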 A number with no mark means an inactive call. Calls of active or inactive are those of the source.

Test systems include NCI-H23 lung; NCI-H226 lung; NCI-H322M lung; HOP-62 NSCLC; NCI-H460 lung; HOP-92 NSCLC; NCI-H522 lung; A549/ATCC NSCLC; 786-0 renal; COLO 205 colon; DU-145 prostate; K-562 leukemia; MALME-3M melanoma; MDA-MB-231 breast; RXF 393 renal; SF-268 CNS; SF-295 CNS; SF-539 CNS; UACC-257 melanoma; M14 melanoma.
What all share (experiment): NCI-60 one-dose screen, 48 h (100 = growth as untreated, 0 = no growth, -100 = all killed)
Common to all, as to conditions: 10 µM unless noted

With `CCOC(=S)S[C@H]1C[C@@H]2[C@H](CC[C@]3(C)C(=O)CC[C@@H]23)[C@@]2(C)CCC(=O)C=C12`, the growth was 101% with NCI-H23 lung; 106% in the test with NCI-H226 lung; 102% in the test on NCI-H322M lung; 112% in the test with HOP-62 NSCLC; 105% in the test with NCI-H460 lung; 117% in the test on HOP-92 NSCLC. Besides, the growth in the test on NCI-H522 lung is 95.6%; with A549/ATCC NSCLC it was 107%; with 786-0 renal it was 102%; in the test with COLO 205 colon, 115%; with DU-145 prostate, 103%; with K-562 leukemia it was 95.3%. The growth is 107% in the test on MALME-3M melanoma; 95.2% in the test with MDA-MB-231 breast; 102% in the test with RXF 393 renal; 95.5% in the test on SF-268 CNS; 95.7% with SF-295 CNS; 99.7% with SF-539 CNS. Moreover, the growth in the test on UACC-257 melanoma is 101%; in the test on M14 melanoma, 102%.
`O=C(O)c1c(Cl)n(Cc2ccc(O)cc2)c2ccc(O)cc12`: the growth in the test on NCI-H23 lung is 113%; in the test on NCI-H226 lung it was 97.2%; with NCI-H322M lung it was 96.3%; in the test on HOP-62 NSCLC, 93.7%; with NCI-H460 lung, 106%; in the test with HOP-92 NSCLC it was 65%. Besides, the growth is 83.4% in the test with NCI-H522 lung; 103% in the test with A549/ATCC NSCLC; 108% with 786-0 renal; 110% in the test on COLO 205 colon; 111% in the test on DU-145 prostate; 112% with K-562 leukemia. For the same compound, the growth is 106% with MALME-3M melanoma; 102% with MDA-MB-231 breast; 46.6% with RXF 393 renal; 101% in the test on SF-268 CNS; 101% with SF-295 CNS; 98.8% in the test on SF-539 CNS. The growth with UACC-257 melanoma was 101%.
Regarding `CC(=O)O[C@H]1C(=O)[C@@]2(C)[C@H]([C@H](OC(=O)c3ccccc3)[C@]3(O)C[C@H](OC(=O)[C@H](OC(=O)OCC4COC(C)(C)O4)[C@@H](NC(=O)c4ccccc4)c4ccccc4)C(C)=C1C3(C)C)[C@]1(OC(C)=O)CO[C@@H]1C[C@@H]2O` (stereo not given in full), the growth was 37.8% in the test with NCI-H23 lung; 72.8% with NCI-H226 lung; 40.6% with NCI-H322M lung; 48.1% in the test with HOP-62 NSCLC; 13.1% in the test on NCI-H460 lung; 74% with HOP-92 NSCLC. Also, the growth with NCI-H522 lung was 38.7%; in the test on A549/ATCC NSCLC, 30%; with 786-0 renal, 54.2%; in the test with COLO 205 colon, 7.19% (active); with DU-145 prostate, 22.9%; in the test with K-562 leukemia, 19.8%. The growth is 45% in the test on MALME-3M melanoma; 39.9% with MDA-MB-231 breast; 32.9% in the test with RXF 393 renal; 61.1% in the test with SF-268 CNS; 17.5% in the test on SF-295 CNS; 24.9% in the test on SF-539 CNS. The growth in the test on UACC-257 melanoma is 59.4%.
For the compound `C=CC1=C[C@@H]2[C@@H]3O[C@]4(CC[C@H](O4)[C@@H](C)C[C@@H](O)C3=O)C[C@H](O)C3=NCC[C@@]32CC1`, the growth in the test on NCI-H23 lung is -34.6% (active); in the test on NCI-H226 lung, -29.2% (active); in the test with NCI-H322M lung, -23.4% (active); with HOP-62 NSCLC it was -20.3% (active); in the test with NCI-H460 lung it was -28.9% (active); in the test on HOP-92 NSCLC, -22.3% (active). For the same compound, the growth with NCI-H522 lung is -33.5% (active); in the test on A549/ATCC NSCLC, -3.33% (active); with 786-0 renal, -28.3% (active); in the test on COLO 205 colon, -25.6% (active); with DU-145 prostate, -26.7% (active); in the test on K-562 leukemia, 5.48% (active). Also, the growth with MALME-3M melanoma was -82.2% (active); in the test with MDA-MB-231 breast, -29.2% (active); in the test with RXF 393 renal it was -67.3% (active); in the test on SF-268 CNS, -35.8% (active); with SF-295 CNS, -35.9% (active); in the test with SF-539 CNS, -43.6% (active). The growth with UACC-257 melanoma was -31.5% (active).
In the case of `CC(C)=CCC[C@H](C(=O)O)[C@@H]1CC[C@]2(C)C3=C(CC[C@@]12C)[C@@]1(C)CC[C@H](O)C(C)(C)[C@@H]1CC3`, the growth with NCI-H23 lung is 106%; with NCI-H226 lung, 109%; in the test with NCI-H322M lung, 84.2%; with HOP-62 NSCLC, 97.3%; in the test with NCI-H460 lung, 109%; in the test with HOP-92 NSCLC it was 101%. The growth in the test on NCI-H522 lung was 60.8%; in the test with A549/ATCC NSCLC, 81.8%; in the test on 786-0 renal, 92%; in the test with COLO 205 colon it was 120%; with DU-145 prostate, 110%; with K-562 leukemia, 70.4%. Also, the growth with MALME-3M melanoma was 106%; in the test with MDA-MB-231 breast, 103%; in the test on RXF 393 renal, 104%; with SF-268 CNS it was 101%; in the test on SF-295 CNS, 94.6%; in the test on SF-539 CNS it was 93.2%. Also, the growth in the test on UACC-257 melanoma was 88.9%.
Consider `O=C1C2C(C(=O)[N]1[Hg][c]1ccccc1)C1(Cl)C(Cl)=C(Cl)C2(Cl)C1(Cl)Cl` (stereo not given), for which the growth is -8.01% (active) in the test on NCI-H23 lung; 82.9% with NCI-H226 lung; 45.1% with NCI-H322M lung; 47.2% with HOP-62 NSCLC; -20.9% (active) in the test on NCI-H460 lung; -84.5% (active) in the test on HOP-92 NSCLC. For the same compound, the growth in the test on NCI-H522 lung is -87.4% (active); with A549/ATCC NSCLC, 78.7%; with 786-0 renal it was 26%; with COLO 205 colon, -96.5% (active); with DU-145 prostate, -86.6% (active); with K-562 leukemia, 4.39% (active). The growth in the test with MALME-3M melanoma was -78.4% (active); in the test on MDA-MB-231 breast, -2.38% (active); with RXF 393 renal, -98.6% (active); in the test on SF-268 CNS, -66.4% (active); in the test with SF-295 CNS, 67.8%; in the test on SF-539 CNS it was 10.3%. In addition, the growth in the test with UACC-257 melanoma was -67.8% (active).
Consider `CCOC(=O)[C@@H](C)C[C@H](Cc1ccccc1)NC(=O)c1csc([C@@H](C[C@H](C(C)C)N(C)C(=O)[C@@H](NC(=O)[C@H]2CCCCN2C)C(C)(C)CC)OC(C)=O)n1`, for which the growth in the test with NCI-H23 lung is 26.9%; in the test on NCI-H226 lung, -41.7% (active); in the test on NCI-H322M lung, 34.4%; in the test on HOP-62 NSCLC, 18.8%; in the test with NCI-H460 lung it was -10.1% (active); in the test with HOP-92 NSCLC, 16%. For the same compound, the growth with NCI-H522 lung was -32.8% (active); in the test with A549/ATCC NSCLC it was 10.1%; in the test with 786-0 renal, 1.55% (active); with COLO 205 colon, -62.6% (active); in the test with DU-145 prostate it was 0.285% (active); in the test on K-562 leukemia, 5.03% (active). Besides, the growth in the test with MALME-3M melanoma is 11.9%; with MDA-MB-231 breast it was -1.28% (active); with RXF 393 renal, 23.5%; in the test on SF-268 CNS it was 12.3%; in the test on SF-295 CNS, -4.66% (active); in the test with SF-539 CNS, -28.4% (active). In addition, the growth in the test on UACC-257 melanoma was 48.1%; with M14 melanoma, -26.8% (active).
